18 compounds from PubChem BioAssay can be followed below.

The nature of assay [1]: SK-BR-3 cell growth inhibitors, pilot screen, 24 h, human (AID 572).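 Further: compound exposure lasted between 18 and 24 h rather than exactly 24 h; 100% = carrier-treated control wells.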 To be noted: SK-BR-3 viability, CellTiter-Glo luminescence, at 10 µM, stronger effect = lower value.
The nature of assay [2]: HUVEC growth inhibition – cell-based, human, primary screen (AID 575;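 active means viability at or below 30% in both replicate assays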;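 further: 100% = median of untreated cell wells with 0.1% DMSO on each plate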). The following applies: HUVEC proliferation, CellTiter-Glo luminescence, 72 h; at 10 µM; stronger effect = lower value.
The nature of assay [3]: growth inhibitors of H69AR lung tumor, primary screen, human, duplicate replicates (AID 580;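 active means viability at or under a set limit in both replicates, limit being median viability minus 3 SD, cut at about 48% in these data, passing the limit was not always enough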;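 further: 100% = mean luminescence of untreated wells and 0% = no signal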). The following applies: H69AR lung tumor cells viability, ATP luminescence, 72 h; at 10 µM; stronger effect = lower value.
A short description of assay [4]: reversal of MRP1-mediated doxorubicin resistance, pilot screen, H69AR cells, doxorubicin co-treatment (AID 601;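 active means viability loss from added drug above about 55%, and viability with drug at most 40%, in both replicates, limit read from the data, passing the limit was not always enough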). To be noted: CellTiter-Glo, 72 h, at 10 µM; for differential viability (reversal): stronger effect = higher value.
The nature of assay [5]: 384-well plate pilot, post-Golgi transport modulator project, inhibition of yeast transport mutant growth (AID 636; in the data active means inhibition above about 31%). To be noted: absorbance 615 nm, about 18 h, stronger effect = higher value.
Assay [6] in a line: growth suppression of yeast trafficking mutant, preliminary HTS, modulators of trafficking downstream of Golgi apparatus project, 1536-format plate, OD 615 nm (AID 637; in the data active means inhibition above about 30%). The following applies: yeast transport mutant growth, absorbance 615 nm, 18 h; stronger effect = higher value.
[7] abbreviates: H69AR cells + 2 uM doxorubicin, measured here: viability with 2 uM doxorubicin, stronger effect = lower value.
[8] abbreviates: H69AR cells, compound alone cytotoxicity.

The source made the active and inactive calls.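 How the source made its calls, unless noted: active means viability at or below 10% of carrier control in both of two separate runs; inconclusive means viability at or below 10% in only one of the two runs; inactive means the rest.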

As to `CCc1cccc(NC(=O)CN(C)S(=O)(=O)c2cccc3nsnc23)c1`, the viability in assay [1] was 92% (inactive); in assay [2], 90.3% (inactive); in assay [3] it was 91.8% (inactive); in assay [4] (setting [7]), 84.1%; in assay [4] (setting [8]) it was 91.8%. Also, in assay [4] (H69AR cells + 2 uM doxorubicin), the differential viability (reversal) is 7.68% (inactive). Further, the inhibition in assay [5] was -5.68% (inactive); in assay [6], -2.55% (inactive).
In the case of `O=C(COC(=O)CCC1CCCC1)Nc1ccc(Cl)cn1`, the viability was 107% (inactive) in assay [1]; 101% (inactive) in assay [2]; 98.6% (inactive) in assay [3]; 93.2% in assay [4] (setting [7]); 98.6% in assay [4] (setting [8]). Further, the differential viability (reversal) in assay [4] (H69AR cells + 2 uM doxorubicin) is 5.36% (inactive). Also, the inhibition was 0% (inactive) in assay [5] and -1.45% (inactive) in assay [6].
Take `Cc1nc(Sc2cccn2C)c(C(F)(F)F)c(=O)[nH]1`: the viability is 105% (inactive) in assay [1]; 102% (inactive) in assay [2]; 96.3% (inactive) in assay [3]; 83.1% in assay [4] (setting [7]); 96.3% in assay [4] (setting [8]). Also, the differential viability (reversal) in assay [4] (H69AR cells + 2 uM doxorubicin) is 13.2% (inactive). Also, the inhibition was -6.58% (inactive) in assay [5] and 2% (inactive) in assay [6].
As to `COc1ccccc1N(CC(=O)NC1CCCC1)C(=O)CCC(=O)Nc1cc(C)on1`, the viability in assay [1] was 98% (inactive); in assay [2] it was 102% (inactive); in assay [3], 85.3% (inactive); in assay [4] (setting [7]), 87.1%; in assay [4] (setting [8]), 85.3%. For the same compound, the differential viability (reversal) in assay [4] (H69AR cells + 2 uM doxorubicin) was -1.76% (inactive). In addition, the inhibition is -2% (inactive) in assay [5] and 9.82% (inactive) in assay [6].
As to `C=CCN(CC=C)C(=O)c1ccncc1`, the viability in assay [1] was 115% (inactive); in assay [2], 92.8% (inactive); in assay [3] it was 102% (inactive); in assay [4] (setting [7]) it was 104%; in assay [4] (setting [8]), 102%. Also, the differential viability (reversal) in assay [4] (H69AR cells + 2 uM doxorubicin) was -2.84% (inactive). The inhibition is 0.68% (inactive) in assay [5] and -4.84% (inactive) in assay [6].
In the case of `CCOC(=O)N1CCC(NC(=O)Cn2ncc3c4ccccc4n(C)c3c2=O)CC1`, the viability is 114% (inactive) in assay [1]; 116% (inactive) in assay [2]; 97.5% (inactive) in assay [3]; 105% in assay [4] (setting [7]); 97.5% in assay [4] (setting [8]). Further, the differential viability (reversal) in assay [4] (H69AR cells + 2 uM doxorubicin) is -7.6% (inactive). Further, the figures for the inhibition in assay [5] and in assay [6] were -7.43% (inactive) and -3.27% (inactive), respectively.
With `CC(=O)Nc1ccccc1O`, the viability was 111% (inactive) in assay [1]; 102% (inactive) in assay [2]; 96.1% (inactive) in assay [3]; 95.7% in assay [4] (setting [7]); 96.1% in assay [4] (setting [8]). The differential viability (reversal) in assay [4] (H69AR cells + 2 uM doxorubicin) is 0.37% (inactive). Moreover, the values for the inhibition in assay [5] and in assay [6] were -0.13% (inactive) and 4.5% (inactive), respectively.
As for `CC(=O)Nc1c(C(=O)O)[nH]c2ccccc12`, the viability is 103% (inactive) in assay [1]; 97.9% (inactive) in assay [2]; 104% (inactive) in assay [3]; 101% in assay [4] (setting [7]); 104% in assay [4] (setting [8]). For the same compound, the differential viability (reversal) in assay [4] (H69AR cells + 2 uM doxorubicin) was 3.33% (inactive). Also, the results for the inhibition in assay [5] and in assay [6] were -4.46% (inactive) and -8.36% (inactive), respectively.
For `CC(=O)[C@@]1(O)CC[C@H]2[C@@H]3C[C@H](C)C4=CC(=O)C=C[C@]4(C)[C@@]3(F)[C@@H](O)C[C@@]21C`, the viability in assay [1] was 100% (inactive); in assay [2] it was 92.3% (inactive); in assay [3] it was 93.2% (inactive); in assay [4] (setting [7]), 103%; in assay [4] (setting [8]), 93.2%. The differential viability (reversal) in assay [4] (H69AR cells + 2 uM doxorubicin) was -9.97% (inactive). Moreover, the inhibition was -0.91% (inactive) in assay [5] and 7.83% (inactive) in assay [6].
For `Cc1cccc(C)c1-n1nnnc1SCSc1nnnn1-c1c(C)cccc1C`, the viability in assay [1] was 92% (inactive); in assay [2], 66.8% (inactive); in assay [3], 72.1% (inactive); in assay [4] (setting [7]), 73.3%; in assay [4] (setting [8]), 72.1%. For the same compound, in assay [4] (H69AR cells + 2 uM doxorubicin), the differential viability (reversal) was -1.23% (inactive). Also, the inhibition in assay [5] is -7.81% (inactive); in assay [6] it was -0.73% (inactive).
Turning to `CCOC(=O)N1CCC(NC(=O)Cc2ccc(-n3c(=O)[nH]c4ccccc4c3=O)cc2)CC1`, the viability was 103% (inactive) in assay [1]; 97.6% (inactive) in assay [2]; 96.4% (inactive) in assay [3]; 88.5% in assay [4] (setting [7]); 96.4% in assay [4] (setting [8]). Besides, in assay [4] (H69AR cells + 2 uM doxorubicin), the differential viability (reversal) was 7.9% (inactive). Also, the inhibition is -5.06% (inactive) in assay [5] and 0% (inactive) in assay [6].
On to `CC(=O)OCC1=C(C(=O)O)N2C(=O)[C@@H](NC(=O)Cc3cccs3)[C@H]2SC1`, for which the viability is 141% (inactive) in assay [1]; 94.8% (inactive) in assay [2]; 94.2% (inactive) in assay [3]; 90.2% in assay [4] (setting [7]); 94.2% in assay [4] (setting [8]). The differential viability (reversal) in assay [4] (H69AR cells + 2 uM doxorubicin) is 3.98% (inactive). The inhibition is -4.81% (inactive) in assay [5] and 8.5% (inactive) in assay [6].
With `COC(=O)Nc1sccc1C(=O)Nc1sccc1C(=O)OC`, the viability in assay [1] was 62% (inactive); in assay [2], 88.5% (inactive); in assay [3], 52.2% (inactive); in assay [4] (setting [7]), 66%; in assay [4] (setting [8]) it was 52.2%. Moreover, the differential viability (reversal) in assay [4] (H69AR cells + 2 uM doxorubicin) was -13.8% (inactive). For the same compound, the figures for the inhibition in assay [5] and in assay [6] were 2.47% (inactive) and -2.36% (inactive), respectively.
As to `Cc1cnc(NC(=O)C2=C(O)c3ccccc3S(=O)(=O)N2C)s1`, the viability in assay [1] was 102% (inactive); in assay [2], 84% (inactive); in assay [3] it was 89.9% (inactive); in assay [4] (setting [7]), 89.3%; in assay [4] (setting [8]) it was 89.9%. Further, in assay [4] (H69AR cells + 2 uM doxorubicin), the differential viability (reversal) was 0.62% (inactive). The inhibition in assay [5] was 3.51% (inactive); in assay [6], -2.83% (inactive).
Turning to `c1ccc(Cn2ncc3c2ncn2c(-c4ccncc4)nnc32)cc1`, the viability in assay [1] is 99% (inactive); in assay [2], 95.3% (inactive); in assay [3], 95% (inactive); in assay [4] (setting [7]), 96.9%; in assay [4] (setting [8]), 95%. The differential viability (reversal) in assay [4] (H69AR cells + 2 uM doxorubicin) was -1.95% (inactive). The inhibition in assay [5] is -8.77% (inactive); in assay [6], -6.77% (inactive).
For the compound `C1CCN=C(Nc2nc3c(s2)CCCC3)CC1`, the viability in assay [1] is 104% (inactive); in assay [2] it was 109% (inactive); in assay [3], 89.4% (inactive); in assay [4] (setting [7]) it was 81.9%; in assay [4] (setting [8]), 89.4%. Also, in assay [4] (H69AR cells + 2 uM doxorubicin), the differential viability (reversal) was 7.56% (inactive). In addition, the inhibition in assay [5] was -5.6% (inactive); in assay [6], -1.45% (inactive).
For the compound `O=C(Nc1ccccc1-c1ccccc1)NC1CCN(C(=O)N2CCOCC2)CC1`, the viability in assay [1] is 108% (inactive); in assay [2], 95.9% (inactive); in assay [3], 103% (inactive); in assay [4] (setting [7]), 99.5%; in assay [4] (setting [8]) it was 103%. Besides, the differential viability (reversal) in assay [4] (H69AR cells + 2 uM doxorubicin) is 3.68% (inactive). Moreover, the inhibition in assay [5] is -3.29% (inactive); in assay [6] it was 4.03% (inactive).
In the case of `CCn1cnc2sc(C(=O)Nc3ccc4c(c3)OCO4)c(C)c2c1=O`, the viability in assay [1] is 107% (inactive); in assay [2], 96.2% (inactive); in assay [3], 94% (inactive); in assay [4] (setting [7]), 83%; in assay [4] (setting [8]) it was 94%. In addition, the differential viability (reversal) in assay [4] (H69AR cells + 2 uM doxorubicin) is 11% (inactive). In addition, the inhibition in assay [5] is -8% (inactive); in assay [6], -5.27% (inactive).
